High-throughput results (PubChem)
In the library only some 4% were active in any assay of this set; here they are far more common.
NLRP3 yeast inh: inhibitors of NALP3 inflammasome in yeast; Yeast reconstituted NLRP3/ASC/caspase-1, beta-gal luminescence, 24 h; inhibition, % at 10 µM; hit rate 0.39% among 330,000;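 active means inhibition of 50% or more; inactive means inhibition below 50%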;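 further: plate controls were induced DMSO wells for no effect and uninduced yeast grown without galactose for full effect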
tim23-1 inh: tim23-1 yeast growth inhibition | S. cerevisiae tim23-1 growth, BacTiter-Glo luminescence, 24 h | inhibition, % at 20 µM | hit rate 1.3% among 330,000;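 active means growth inhibition of the mutant yeast at or above 50%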;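 further: temperature-sensitive mutant grown at 25 °C; plate controls were DMSO-treated mutant yeast for no effect and medium wells lacking yeast for full effect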
TIM10 inh: inhibits growth of TIM10 yeast strain; hit rate 1.4% among 330,000; AID 463195; S. cerevisiae TIM10 strain growth, BacTiter-Glo luminescence, 24 h; inhibition, % at 10 µM;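 active means inhibition of 40% or more at the single tested concentration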;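 further: wild-type TIM10 isogenic control strain grown at permissive 25 °C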
tim10-1 inh: tim10-1 yeast growth inhibition; S. cerevisiae tim10-1 ts strain growth, BacTiter-Glo, 24 h; inhibition, % at 20 µM; hit rate 2.2% among 330,000; AID 463190;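 active means inhibition of at least 40%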;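 further: mutant grown at 25 °C; 0% = DMSO wells with yeast and 100% = wells holding no yeast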
NALP1 inh: NALP1 inhibition. S. cerevisiae NALP1/ASC/caspase-1 growth, X-gal OD620, 72 h. inhibition, % at 10 µM. hit rate 0.61% among 280,000; in the data active means inhibition mostly above about 24%, no sharp cut-off; inactive means mostly below about 32%
tim10-1 confirm: tim10-1 yeast growth inhibition, confirmed | AID 463213 | hit rate 56% among 7,400 | shares compounds with tim10-1 inh | inhibition, % at 20 µM | S. cerevisiae tim10-1 ts strain growth, BacTiter-Glo, 24 h;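 active means inhibition of yeast growth at or above a set limit in either of two repeat tests at 20 µM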;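 further: tim10-1 mutant grown at permissive 25 °C to find synthetic lethal compounds; 0% = DMSO yeast wells and 100% = medium wells without yeast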
* marks the source's active call; other numbers are inactive results.

What do the screens show for `Cc1nc(N2CCCCC2)c2c(C)c(C(=O)Nc3ccc4c(c3)OCCO4)sc2n1`?
NLRP3 yeast inh: 10.1; tim23-1 inh: 48.9; TIM10 inh: 16.3; tim10-1 inh: 45.5*; NALP1 inh: 13.4; tim10-1 confirm: 31.0*

How did Cc1ccc(C(=O)c2oc3ccc(Cl)cc3c2NC(=O)CN2CCN(C)CC2)cc1 do in these assays?
NLRP3 yeast inh: 27.1; tim23-1 inh: 23.4; TIM10 inh: 2.6; tim10-1 inh: 49.0*; NALP1 inh: 11.2; tim10-1 confirm: 16.9

How did CC(=O)c1ccc(S(=O)(=O)NCCC(=O)NC2CCN(Cc3ccccc3)CC2)cc1 do in these assays?
NLRP3 yeast inh: 20.7; tim23-1 inh: 5.9; TIM10 inh: -4.6; tim10-1 inh: 13.2

What do the screens show for `NC(=O)SCC(=O)Nc1cccc(Cl)c1`?
NLRP3 yeast inh: -11.3; tim23-1 inh: 8.3; TIM10 inh: -17.2; tim10-1 inh: -9.6; NALP1 inh: 17.5

What do the screens show for `CCCC(=O)Nc1cc(C)c(NC(=O)C23CC4CC(CC(C4)C2)C3)cn1`?
NLRP3 yeast inh: 18.6; tim23-1 inh: 24.5; TIM10 inh: 35.8; tim10-1 inh: 42.4*; NALP1 inh: 3.2; tim10-1 confirm: 31.8*

What do the screens show for `CSc1nc(-c2ccccc2)cn1-c1ccc(NC(C)=O)cc1`?
NLRP3 yeast inh: 17.4; tim23-1 inh: 35.7; TIM10 inh: 15.2; tim10-1 inh: 45.8*; NALP1 inh: 5.7; tim10-1 confirm: 31.2*

How did Cc1cc(NC(=O)c2c(F)cccc2Cl)n(-c2nc3ccccc3[nH]2)n1 do in these assays?
NLRP3 yeast inh: 6.2; tim23-1 inh: 37.0; TIM10 inh: 1.2; tim10-1 inh: 40.3*; NALP1 inh: 17.1; tim10-1 confirm: 29.5

How did O=C(/C=C/c1ccco1)Nc1ccccc1N1CCCC1 do in these assays?
NLRP3 yeast inh: 17.4; tim23-1 inh: 39.6; TIM10 inh: 38.5; tim10-1 inh: 53.2*; NALP1 inh: 7.5; tim10-1 confirm: 46.0*

Results for CCOC(=O)C1CCN(c2cc3c(cc2NC(=O)c2ccccc2Cl)n(C)c(=O)n3C)CC1 ?
NLRP3 yeast inh: 19.5; tim23-1 inh: 32.9; TIM10 inh: 2.5; tim10-1 inh: 48.7*; NALP1 inh: 3.6; tim10-1 confirm: -3.8

What do the screens show for `O=C(Nc1ccccc1)Nc1cccc(C(F)(F)F)c1`?
NLRP3 yeast inh: 23.0; tim23-1 inh: 11.7; TIM10 inh: 13.1; tim10-1 inh: 5.9; NALP1 inh: -3.0

What do the screens show for `CCOC(=O)Cc1csc(N/N=C\c2cccc(Br)c2)n1`?
NLRP3 yeast inh: -2.4; tim23-1 inh: 13.2; TIM10 inh: 27.7; tim10-1 inh: 22.7; NALP1 inh: 17.4

What do the screens show for `COCCNc1c(-c2ccc(OC)cc2)nc2ccc(Cl)cn12`?
NLRP3 yeast inh: 25.7; tim23-1 inh: 26.4; TIM10 inh: 12.4; tim10-1 inh: 31.1; NALP1 inh: 6.2

Results for Cc1csc(C(=O)O)c1NC(=O)c1ccc(F)cc1 ?
NLRP3 yeast inh: 5.6; tim23-1 inh: -4.0; TIM10 inh: 0.9; tim10-1 inh: 3.0; NALP1 inh: -4.6

How did CCC(C)Nc1nc(N)c([N+](=O)[O-])c(Nc2cc(OC)ccc2OC)n1 (stereo not given) do in these assays?
NLRP3 yeast inh: 12.7; tim23-1 inh: 38.0; TIM10 inh: 32.1; tim10-1 inh: 40.3*; NALP1 inh: 24.5; tim10-1 confirm: 15.2

What do the screens show for `CCOc1ccc2nc(N/C(N)=N/C(=S)Nc3ccc(C)c(C)c3)nc(C)c2c1`?
NLRP3 yeast inh: 21.2; tim23-1 inh: 30.5; TIM10 inh: 25.5; tim10-1 inh: 15.1; NALP1 inh: 20.0

How did O=C(NCc1ccc(F)cc1)c1ccc(N2CCc3ccccc32)c([N+](=O)[O-])c1 do in these assays?
NLRP3 yeast inh: 26.9; tim23-1 inh: 39.4; TIM10 inh: 18.1; tim10-1 inh: 41.9*; NALP1 inh: 27.6; tim10-1 confirm: 26.1

Results for O=C(CN(c1ccccc1)S(=O)(=O)c1ccc(Cl)cc1)Nc1cccnc1 ?
NLRP3 yeast inh: 7.0; tim23-1 inh: 19.7; TIM10 inh: -12.2; tim10-1 inh: 13.0; NALP1 inh: -1.5

What do the screens show for `Cc1ccc(F)cc1NC(=O)c1ccc(NS(=O)(=O)c2ccc(Br)s2)cc1`?
NLRP3 yeast inh: 3.1; tim23-1 inh: 15.3; TIM10 inh: 11.0; tim10-1 inh: 9.8; NALP1 inh: 36.0

Results for CN(CCCC(=O)O)c1ccc(N=Nc2ccc([N+](=O)[O-])cc2)cc1 ?
NLRP3 yeast inh: 26.5; tim23-1 inh: 47.6; TIM10 inh: 27.5; tim10-1 inh: 54.0*; tim10-1 confirm: 44.5*

How did CCc1c(C(=O)NCc2ccccc2Cl)[nH]c(C)c1C(C)=O do in these assays?
NLRP3 yeast inh: 16.0; tim23-1 inh: 11.9; TIM10 inh: -4.8; tim10-1 inh: 55.8*; NALP1 inh: 11.3; tim10-1 confirm: -5.3

Results for CC1(C)O[C@@H]2[C@H](O1)[C@@H](CO)O[C@H]2n1cnc2c(N)ncnc21 ?
NLRP3 yeast inh: 12.9; tim23-1 inh: -1.7; TIM10 inh: -8.2; tim10-1 inh: -10.0

What do the screens show for `CCCN1C(=O)/C(=N\OCC(=O)NC23CC4CC(CC(C4)C2)C3)c2ccccc21`?
NLRP3 yeast inh: 14.2; tim23-1 inh: 47.2; TIM10 inh: 19.1; tim10-1 inh: 42.1*; NALP1 inh: 37.7; tim10-1 confirm: 22.2

What do the screens show for `CCOc1ccccc1NC(=O)COC(=O)c1c[nH]c2ccccc12`?
NLRP3 yeast inh: -1.7; tim23-1 inh: -13.6; TIM10 inh: -10.6; tim10-1 inh: -11.3

Results for O=C(/C=C/c1ccc(Cl)cc1Cl)N1CCN(c2ccc([N+](=O)[O-])c(N3CCOCC3)c2)CC1 ?
NLRP3 yeast inh: 6.0; tim23-1 inh: 13.0; TIM10 inh: 13.4; tim10-1 inh: 41.7*; NALP1 inh: 25.5; tim10-1 confirm: 15.8

Results for N/C(=N\OC(=O)c1cccc(Cl)c1)c1cccnc1 ?
NLRP3 yeast inh: -13.0; tim23-1 inh: 39.0; TIM10 inh: 20.9; tim10-1 inh: 16.4; NALP1 inh: 7.5

What do the screens show for `CC[n+]1c(/C=C2\C=C(C)CC(C)C2)sc2ccccc21` (stereo not given)?
NLRP3 yeast inh: -2.0; tim23-1 inh: 35.2; TIM10 inh: 21.6; tim10-1 inh: 30.1; NALP1 inh: 14.3

How did O=C(Oc1ccc(C(=S)N2CCOCC2)cc1)c1ccccc1[N+](=O)[O-] do in these assays?
NLRP3 yeast inh: 11.4; tim23-1 inh: 29.2; TIM10 inh: 29.3; tim10-1 inh: 41.6*; NALP1 inh: 24.2; tim10-1 confirm: 36.6*

How did CC1CCCC(NC(=O)COC(=O)c2ccccc2[N+](=O)[O-])C1C (stereo not given) do in these assays?
NLRP3 yeast inh: 15.8; tim23-1 inh: -5.8; TIM10 inh: -4.0; tim10-1 inh: 13.3; NALP1 inh: -0.9

How did O=C(N1CCCCCC1)n1c(Cc2ccccc2)nc2ccccc21 do in these assays?
NLRP3 yeast inh: 19.1; tim23-1 inh: 22.9; TIM10 inh: 35.8; tim10-1 inh: 40.6*; NALP1 inh: 6.2; tim10-1 confirm: 42.2*
